Residue numbers refer to the chain shown, from its start.
How the values were obtained:
Test in all cases: PBM; 200 nM protein, PBS
Details in all cases: dsDNA, one strand shown
SIX6 [1] = target: T1, SIX6 (Homo sapiens, UniProt O95475 114-200, L167I)
T1 sequence: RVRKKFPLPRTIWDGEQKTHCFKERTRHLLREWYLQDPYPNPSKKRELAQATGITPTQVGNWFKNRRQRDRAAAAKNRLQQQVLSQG

SIX6 [2] = target: T2, SIX6 (Homo sapiens, UniProt O95475 114-200, L143V)
T2 sequence: T1 sequence with L30V, I54L

SIX6 [3] = target: T3, SIX6 (Homo sapiens, UniProt O95475 114-200, H141N)
T3 sequence: T1 sequence with H28N, I54L

SIX6 [4] = target: T4, SIX6 (Homo sapiens, UniProt O95475 114-200, T165P)
T4 sequence: T1 sequence with T52P, I54L

SIX6 [5] = target: T5, SIX6 (Homo sapiens, UniProt O95475 114-200, L167M)
T5 sequence: T1 sequence with I54M

SIX6 [6] = target: T6, SIX6 (Homo sapiens, UniProt O95475 114-200, L143M)
T6 sequence: T1 sequence with L30M, I54L

SIX6 [7] = target: T7, SIX6 (Homo sapiens, UniProt O95475 114-200, L143I)
T7 sequence: T1 sequence with L30I, I54L

SIX6 [8] = target: T8, SIX6 (Homo sapiens, UniProt O95475 114-200, T165G)
T8 sequence: T1 sequence with T52G, I54L

SIX6 [9] = target: T9, SIX6 (Homo sapiens, UniProt O95475 114-200, T139Q)
T9 sequence: T1 sequence with T26Q, I54L

SIX6 [10] = target: T10, SIX6 (Homo sapiens, UniProt O95475 114-200, T165A)
T10 sequence: T1 sequence with T52A, I54L

SIX6 [11] = target: T11, SIX6 (Homo sapiens, UniProt O95475 114-200, L167V)
T11 sequence: T1 sequence with I54V

SIX6 [12] = target: T12, SIX6 (Homo sapiens, UniProt O95475 114-200)
T12 sequence: T1 sequence with I54L

SIX6 [13] = target: T13, SIX6 (Homo sapiens, UniProt O95475 114-200, T165I)
T13 sequence: T1 sequence with T52I, I54L

Row | Sequence | binding signal (SIX6 [1]) | binding signal (SIX6 [2]) | binding signal (SIX6 [3]) | binding signal (SIX6 [4]) | binding signal (SIX6 [5]) | binding signal (SIX6 [6]) | binding signal (SIX6 [7]) | binding signal (SIX6 [8]) | binding signal (SIX6 [9]) | binding signal (SIX6 [10]) | binding signal (SIX6 [11]) | binding signal (SIX6 [12]) | binding signal (SIX6 [13])
1 | AGTTCGGG | 8.99 upbm affinity estimate (log intensity, higher = more binding, comparable within an allelic series) | 9 upbm affinity estimate (log intensity, higher = more binding, comparable within an allelic series) | 8.96 upbm affinity estimate (log intensity, higher = more binding, comparable within an allelic series) | 9.14 upbm affinity estimate (log intensity, higher = more binding, comparable within an allelic series) | 9.03 upbm affinity estimate (log intensity, higher = more binding, comparable within an allelic series) | 9.18 upbm affinity estimate (log intensity, higher = more binding, comparable within an allelic series) | 9.05 upbm affinity estimate (log intensity, higher = more binding, comparable within an allelic series) | 9.12 upbm affinity estimate (log intensity, higher = more binding, comparable within an allelic series) | 9.14 upbm affinity estimate (log intensity, higher = more binding, comparable within an allelic series) | 8.95 upbm affinity estimate (log intensity, higher = more binding, comparable within an allelic series) | 8.74 upbm affinity estimate (log intensity, higher = more binding, comparable within an allelic series) | 9.05 upbm affinity estimate (log intensity, higher = more binding, comparable within an allelic series) | 8.91 upbm affinity estimate (log intensity, higher = more binding, comparable within an allelic series)
2 | CGCGCCGC | 9.05 upbm affinity estimate (log intensity, higher = more binding, comparable within an allelic series) | 9.06 upbm affinity estimate (log intensity, higher = more binding, comparable within an allelic series) | 9.06 upbm affinity estimate (log intensity, higher = more binding, comparable within an allelic series) | 9.04 upbm affinity estimate (log intensity, higher = more binding, comparable within an allelic series) | 9.05 upbm affinity estimate (log intensity, higher = more binding, comparable within an allelic series) | 9.02 upbm affinity estimate (log intensity, higher = more binding, comparable within an allelic series) | 9.02 upbm affinity estimate (log intensity, higher = more binding, comparable within an allelic series) | 9.01 upbm affinity estimate (log intensity, higher = more binding, comparable within an allelic series) | 9.07 upbm affinity estimate (log intensity, higher = more binding, comparable within an allelic series) | 9.12 upbm affinity estimate (log intensity, higher = more binding, comparable within an allelic series) | 9.02 upbm affinity estimate (log intensity, higher = more binding, comparable within an allelic series) | 9.09 upbm affinity estimate (log intensity, higher = more binding, comparable within an allelic series) | 9.04 upbm affinity estimate (log intensity, higher = more binding, comparable within an allelic series)
3 | CGTGATAC | 11.2 upbm affinity estimate (log intensity, higher = more binding, comparable within an allelic series) | 10.3 upbm affinity estimate (log intensity, higher = more binding, comparable within an allelic series) | 11.3 upbm affinity estimate (log intensity, higher = more binding, comparable within an allelic series) | 9.72 upbm affinity estimate (log intensity, higher = more binding, comparable within an allelic series) | 10.6 upbm affinity estimate (log intensity, higher = more binding, comparable within an allelic series) | 11.1 upbm affinity estimate (log intensity, higher = more binding, comparable within an allelic series) | 10.4 upbm affinity estimate (log intensity, higher = more binding, comparable within an allelic series) | 11.3 upbm affinity estimate (log intensity, higher = more binding, comparable within an allelic series) | 11.3 upbm affinity estimate (log intensity, higher = more binding, comparable within an allelic series) | 11.2 upbm affinity estimate (log intensity, higher = more binding, comparable within an allelic series) | 10.9 upbm affinity estimate (log intensity, higher = more binding, comparable within an allelic series) | 11 upbm affinity estimate (log intensity, higher = more binding, comparable within an allelic series) | 11 upbm affinity estimate (log intensity, higher = more binding, comparable within an allelic series)
4 | GTGTATCA | 11.5 upbm affinity estimate (log intensity, higher = more binding, comparable within an allelic series) | 10.5 upbm affinity estimate (log intensity, higher = more binding, comparable within an allelic series) | 11.4 upbm affinity estimate (log intensity, higher = more binding, comparable within an allelic series) | 9.86 upbm affinity estimate (log intensity, higher = more binding, comparable within an allelic series) | 10.9 upbm affinity estimate (log intensity, higher = more binding, comparable within an allelic series) | 11.2 upbm affinity estimate (log intensity, higher = more binding, comparable within an allelic series) | 10.5 upbm affinity estimate (log intensity, higher = more binding, comparable within an allelic series) | 11.5 upbm affinity estimate (log intensity, higher = more binding, comparable within an allelic series) | 11.4 upbm affinity estimate (log intensity, higher = more binding, comparable within an allelic series) | 11.4 upbm affinity estimate (log intensity, higher = more binding, comparable within an allelic series) | 11.2 upbm affinity estimate (log intensity, higher = more binding, comparable within an allelic series) | 11.3 upbm affinity estimate (log intensity, higher = more binding, comparable within an allelic series) | 11.2 upbm affinity estimate (log intensity, higher = more binding, comparable within an allelic series)
5 | GGCCCCGA | 9 upbm affinity estimate (log intensity, higher = more binding, comparable within an allelic series) | 8.8 upbm affinity estimate (log intensity, higher = more binding, comparable within an allelic series) | 8.92 upbm affinity estimate (log intensity, higher = more binding, comparable within an allelic series) | 8.86 upbm affinity estimate (log intensity, higher = more binding, comparable within an allelic series) | 8.96 upbm affinity estimate (log intensity, higher = more binding, comparable within an allelic series) | 8.93 upbm affinity estimate (log intensity, higher = more binding, comparable within an allelic series) | 8.91 upbm affinity estimate (log intensity, higher = more binding, comparable within an allelic series) | 9.02 upbm affinity estimate (log intensity, higher = more binding, comparable within an allelic series) | 9.12 upbm affinity estimate (log intensity, higher = more binding, comparable within an allelic series) | 8.81 upbm affinity estimate (log intensity, higher = more binding, comparable within an allelic series) | 8.95 upbm affinity estimate (log intensity, higher = more binding, comparable within an allelic series) | 8.99 upbm affinity estimate (log intensity, higher = more binding, comparable within an allelic series) | 8.84 upbm affinity estimate (log intensity, higher = more binding, comparable within an allelic series)
6 | ACGTATCA | 11.3 upbm affinity estimate (log intensity, higher = more binding, comparable within an allelic series) | 10.3 upbm affinity estimate (log intensity, higher = more binding, comparable within an allelic series) | 11.3 upbm affinity estimate (log intensity, higher = more binding, comparable within an allelic series) | 9.82 upbm affinity estimate (log intensity, higher = more binding, comparable within an allelic series) | 10.7 upbm affinity estimate (log intensity, higher = more binding, comparable within an allelic series) | 11.1 upbm affinity estimate (log intensity, higher = more binding, comparable within an allelic series) | 10.4 upbm affinity estimate (log intensity, higher = more binding, comparable within an allelic series) | 11.3 upbm affinity estimate (log intensity, higher = more binding, comparable within an allelic series) | 11.3 upbm affinity estimate (log intensity, higher = more binding, comparable within an allelic series) | 11.2 upbm affinity estimate (log intensity, higher = more binding, comparable within an allelic series) | 11.1 upbm affinity estimate (log intensity, higher = more binding, comparable within an allelic series) | 11.1 upbm affinity estimate (log intensity, higher = more binding, comparable within an allelic series) | 11 upbm affinity estimate (log intensity, higher = more binding, comparable within an allelic series)
7 | CGGCGGAA | 8.84 upbm affinity estimate (log intensity, higher = more binding, comparable within an allelic series) | 8.9 upbm affinity estimate (log intensity, higher = more binding, comparable within an allelic series) | 8.85 upbm affinity estimate (log intensity, higher = more binding, comparable within an allelic series) | 9.07 upbm affinity estimate (log intensity, higher = more binding, comparable within an allelic series) | 8.95 upbm affinity estimate (log intensity, higher = more binding, comparable within an allelic series) | 8.9 upbm affinity estimate (log intensity, higher = more binding, comparable within an allelic series) | 8.96 upbm affinity estimate (log intensity, higher = more binding, comparable within an allelic series) | 9.04 upbm affinity estimate (log intensity, higher = more binding, comparable within an allelic series) | 8.95 upbm affinity estimate (log intensity, higher = more binding, comparable within an allelic series) | 8.82 upbm affinity estimate (log intensity, higher = more binding, comparable within an allelic series) | 8.8 upbm affinity estimate (log intensity, higher = more binding, comparable within an allelic series) | 8.95 upbm affinity estimate (log intensity, higher = more binding, comparable within an allelic series) | 8.9 upbm affinity estimate (log intensity, higher = more binding, comparable within an allelic series)
8 | CCAGTGCG | 8.98 upbm affinity estimate (log intensity, higher = more binding, comparable within an allelic series) | 8.96 upbm affinity estimate (log intensity, higher = more binding, comparable within an allelic series) | 9 upbm affinity estimate (log intensity, higher = more binding, comparable within an allelic series) | 9.02 upbm affinity estimate (log intensity, higher = more binding, comparable within an allelic series) | 8.94 upbm affinity estimate (log intensity, higher = more binding, comparable within an allelic series) | 8.99 upbm affinity estimate (log intensity, higher = more binding, comparable within an allelic series) | 9.05 upbm affinity estimate (log intensity, higher = more binding, comparable within an allelic series) | 9.12 upbm affinity estimate (log intensity, higher = more binding, comparable within an allelic series) | 9.15 upbm affinity estimate (log intensity, higher = more binding, comparable within an allelic series) | 9.01 upbm affinity estimate (log intensity, higher = more binding, comparable within an allelic series) | 9.07 upbm affinity estimate (log intensity, higher = more binding, comparable within an allelic series) | 9.01 upbm affinity estimate (log intensity, higher = more binding, comparable within an allelic series) | 8.95 upbm affinity estimate (log intensity, higher = more binding, comparable within an allelic series)
9 | GATACATA | 11.1 upbm affinity estimate (log intensity, higher = more binding, comparable within an allelic series) | 10.4 upbm affinity estimate (log intensity, higher = more binding, comparable within an allelic series) | 11 upbm affinity estimate (log intensity, higher = more binding, comparable within an allelic series) | 10 upbm affinity estimate (log intensity, higher = more binding, comparable within an allelic series) | 10.7 upbm affinity estimate (log intensity, higher = more binding, comparable within an allelic series) | 10.9 upbm affinity estimate (log intensity, higher = more binding, comparable within an allelic series) | 10.4 upbm affinity estimate (log intensity, higher = more binding, comparable within an allelic series) | 11 upbm affinity estimate (log intensity, higher = more binding, comparable within an allelic series) | 11.1 upbm affinity estimate (log intensity, higher = more binding, comparable within an allelic series) | 11 upbm affinity estimate (log intensity, higher = more binding, comparable within an allelic series) | 10.8 upbm affinity estimate (log intensity, higher = more binding, comparable within an allelic series) | 10.9 upbm affinity estimate (log intensity, higher = more binding, comparable within an allelic series) | 10.8 upbm affinity estimate (log intensity, higher = more binding, comparable within an allelic series)

Source: publication PMC11006913
